The structures appear in SMILES notation. About 83,000 compounds went through this panel and 20% of them were active in at least one assay; those are over-represented in the sample as a whole.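 The endpoint reported here, percent growth, reads 100 for growth as untreated, 0 for no net growth and -100 for all cells dead.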 A number with no mark means an inactive call. Active and inactive are the calls of the source. Rule for the calls: active = growth percent below 10; inactive = the rest.

Test systems include NCI-H23 lung; NCI-H226 lung; NCI-H322M lung; HOP-62 NSCLC; NCI-H460 lung; HOP-92 NSCLC; NCI-H522 lung; A549/ATCC NSCLC; 786-0 renal; DU-145 prostate; K-562 leukemia; MALME-3M melanoma; MDA-MB-231 breast; RXF 393 renal; SF-268 CNS; SF-295 CNS; SF-539 CNS; UACC-257 melanoma; M14 melanoma.
Common to all, as to assay: NCI-60 one-dose screen, 48 h (100 = growth as untreated, 0 = no growth, -100 = all killed)
Settings in all cases: 10 µM unless noted

As to `O=S(=O)(NCCNc1cc(-c2c(-c3cccc(O)c3)nc3sccn23)ccn1)c1ccc(Br)cc1`, the growth is 76.2% in the test with NCI-H23 lung; 62.3% with NCI-H226 lung; 81.1% with NCI-H322M lung; 102% in the test with HOP-62 NSCLC; 54.1% in the test on NCI-H460 lung; 74.9% with HOP-92 NSCLC. Besides, the growth is 66.1% in the test on NCI-H522 lung; 50.1% in the test with A549/ATCC NSCLC; 52.7% in the test on 786-0 renal; 57.9% with DU-145 prostate; 34.5% in the test with K-562 leukemia; 78.8% in the test on MALME-3M melanoma. For the same compound, the growth in the test on MDA-MB-231 breast is 72.8%; in the test with RXF 393 renal it was 60%; with SF-268 CNS, 41.3%; with SF-295 CNS it was 69%; in the test on SF-539 CNS it was 75.2%; in the test on UACC-257 melanoma, 89.1%. The growth in the test with M14 melanoma is 60.8%.
In the case of `N=C(N)c1ccc(-c2ccc(-c3ccc(Cl)cn3)s2)cc1`, the growth in the test with NCI-H23 lung was 67.8%; in the test with NCI-H226 lung, 83.8%; in the test on NCI-H322M lung, 4.72% (active); in the test with HOP-62 NSCLC, 56.3%; with NCI-H460 lung it was -46.5% (active); in the test on HOP-92 NSCLC, 34.7%. Further, the growth is 48.7% with NCI-H522 lung; 27.6% in the test on A549/ATCC NSCLC; 52.9% in the test with 786-0 renal; 37.6% in the test with DU-145 prostate; -9.89% (active) with K-562 leukemia; 77.9% in the test on MALME-3M melanoma. The growth was -46.5% (active) with MDA-MB-231 breast; 52% with RXF 393 renal; 79.8% with SF-268 CNS; -41.4% (active) in the test with SF-295 CNS; 40.2% in the test on SF-539 CNS; 94.2% with UACC-257 melanoma. Moreover, the growth with M14 melanoma is 3.24% (active).
Regarding `CCCCN(CCCC)CCCn1c(=O)c2sc3ncccc3c2n2nnc(-c3ccccc3)c12`, the growth with NCI-H23 lung is 101%; with NCI-H226 lung, 105%; in the test on NCI-H322M lung, 103%; in the test with HOP-62 NSCLC it was 105%; in the test on NCI-H460 lung it was 105%; in the test on HOP-92 NSCLC, 74.8%. Besides, the growth with NCI-H522 lung is 89.5%; in the test on A549/ATCC NSCLC, 102%; with 786-0 renal it was 108%; in the test with DU-145 prostate, 114%; with K-562 leukemia, 108%; with MDA-MB-231 breast it was 93.8%. In addition, the growth in the test on RXF 393 renal was 111%; in the test with SF-268 CNS, 112%; in the test with SF-539 CNS it was 99.6%; with UACC-257 melanoma, 104%; with M14 melanoma, 107%.
For `Clc1ccc(-c2nnc(Cn3ccnc3)o2)cc1`, the growth with NCI-H23 lung is 93.9%; in the test with NCI-H226 lung it was 102%; in the test on NCI-H322M lung it was 113%; in the test on HOP-62 NSCLC it was 89.3%; in the test with NCI-H460 lung, 112%; in the test on HOP-92 NSCLC, 132%. For the same compound, the growth is 115% in the test with NCI-H522 lung; 100% with A549/ATCC NSCLC; 94% in the test with 786-0 renal; 115% in the test on DU-145 prostate; 95.8% with K-562 leukemia; 120% in the test with MALME-3M melanoma. For the same compound, the growth was 102% in the test on MDA-MB-231 breast; 103% in the test on SF-268 CNS; 119% in the test on SF-295 CNS; 98.9% in the test on SF-539 CNS; 111% in the test with UACC-257 melanoma; 87.1% in the test with M14 melanoma.
Turning to `Cc1c(C(N)=O)sc2nc(C)n(/N=c3\scc(-c4ccccc4)n3Cc3ccccc3)c(=O)c12`, the growth is 20.5% in the test with NCI-H23 lung; 30.9% in the test with NCI-H226 lung; 35.4% in the test on NCI-H322M lung; 24.2% in the test with HOP-62 NSCLC; 7.46% (active) in the test with NCI-H460 lung; -19.1% (active) with HOP-92 NSCLC. The growth was 24.9% in the test with NCI-H522 lung; 0% (active) in the test on A549/ATCC NSCLC; 50.7% in the test with 786-0 renal; 42.2% with DU-145 prostate; 8.42% (active) in the test with K-562 leukemia; 60.5% with MALME-3M melanoma. For the same compound, the growth was 43% in the test on MDA-MB-231 breast; -5.46% (active) in the test on RXF 393 renal; 21.3% with SF-268 CNS; 22.2% with SF-539 CNS; 4.85% (active) in the test with UACC-257 melanoma; 36.4% in the test on M14 melanoma.
As to `CC(C)CCC[C@@H](C)[C@H]1CCC2C3=CCC4C(=O)C=CC(=O)C4C3CC[C@@]21C` (some centres not stated), the growth in the test on NCI-H23 lung is 8.4% (active); in the test on NCI-H226 lung, 42%; in the test on NCI-H322M lung, 42.6%; in the test on HOP-62 NSCLC, 12.1%; with NCI-H460 lung, 2.88% (active); in the test with HOP-92 NSCLC, -28.9% (active). The growth was -46.1% (active) in the test on NCI-H522 lung; 8.75% (active) in the test with A549/ATCC NSCLC; -5.66% (active) in the test with 786-0 renal; 26.6% in the test on DU-145 prostate; 9.94% (active) in the test on K-562 leukemia; 28.6% with MDA-MB-231 breast. Also, the growth is -66.6% (active) with RXF 393 renal; 20.4% with SF-268 CNS; -61.2% (active) in the test on SF-295 CNS; -25.6% (active) with SF-539 CNS; -3.37% (active) in the test on UACC-257 melanoma; 17.5% in the test on M14 melanoma.
Regarding `O=C1Nc2ccccc2SC1c1ccccc1Cl` (configuration not stated), the growth was 102% in the test with NCI-H23 lung; 104% in the test on NCI-H226 lung; 95.6% with NCI-H322M lung; 96.3% with HOP-62 NSCLC; 116% in the test on NCI-H460 lung; 69.2% with HOP-92 NSCLC. In addition, the growth with NCI-H522 lung is 103%; in the test with A549/ATCC NSCLC it was 90%; with 786-0 renal it was 97.5%; in the test with DU-145 prostate, 108%; in the test on K-562 leukemia, 41.2%; in the test with MALME-3M melanoma, 81.9%. In addition, the growth was 98.9% in the test with MDA-MB-231 breast; 87.8% in the test with SF-268 CNS; 58.2% with SF-295 CNS; 109% with SF-539 CNS; 100% with UACC-257 melanoma; 93.7% in the test on M14 melanoma.
In the case of `COc1cc(C2CC(=O)Nc3n[nH]c(-c4ccccc4)c32)cc(OC)c1OC` (configuration not stated), the growth in the test on NCI-H23 lung is 81.6%; in the test on NCI-H226 lung, 91.8%; with NCI-H322M lung, 94.1%; in the test on HOP-62 NSCLC, 58%; with NCI-H460 lung, 67.5%; with HOP-92 NSCLC, 77.4%. Also, the growth in the test on NCI-H522 lung was 30.1%; with A549/ATCC NSCLC, 46%; in the test on 786-0 renal, 75.3%; in the test with DU-145 prostate, 102%; in the test on K-562 leukemia, 24.6%; in the test with MALME-3M melanoma, 68.5%. The growth in the test on MDA-MB-231 breast is 63.9%; with SF-268 CNS, 90.7%; in the test with SF-295 CNS, 75.5%; in the test with SF-539 CNS, 81.2%; in the test on M14 melanoma, 53.3%.
For the compound `Cc1cc(=O)[nH]c(N/N=C/c2cc(Br)ccc2O)n1`, the growth with NCI-H23 lung was 33.7%; in the test with NCI-H226 lung, 40.5%; in the test on NCI-H322M lung it was -15% (active); with HOP-62 NSCLC it was 48%; in the test with NCI-H460 lung it was -1.75% (active); in the test on HOP-92 NSCLC, 55%. For the same compound, the growth with NCI-H522 lung was 19.5%; in the test on A549/ATCC NSCLC, 23.4%; with 786-0 renal it was 7.2% (active); in the test on DU-145 prostate it was 41.7%; in the test on K-562 leukemia, 22.5%; in the test on MDA-MB-231 breast, 35.5%. In addition, the growth in the test on RXF 393 renal is 70.2%; in the test on SF-268 CNS, 25.2%; in the test on SF-295 CNS, 5.67% (active); in the test with SF-539 CNS, 16.3%; with UACC-257 melanoma, 14.1%; with M14 melanoma it was 10%.

Values taken from PubChem BioAssay (NCI).
